Source: the supplement of paper PMC11417369
Whole data set: some 25,000 sequences, median “ln(normalized median fluorescence intensity)” near 7.1, cut for the highest 2% near 10. The sample as a whole holds a higher share of the highest values than the screen did.

Tested on: PfSIP2 AP2 domain 1 (GST-tagged)
Experiment: gcPBM binding intensity (ln(normalized median fluorescence intensity)); higher = stronger DNA binding
In short: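 Binding intensity values are the highest Masliner-normalised natural-log median intensity among replicate spots of either probe orientation. The binding step lasted 1 h in 1× PBS with 1% milk, 0.2 mg/ml BSA, 0.5% salmon testes DNA and 0.03% Triton X-100, using GST-tagged P. falciparum DNA-binding domains expressed in E. coli on an Agilent 4 × 180k array of primer-extended double-stranded 36-bp intergenic genomic probes plus negative controls. Alexa488 anti-GST antibody and a 488 nm scan detected bound protein.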

| Sequence | gcPBM binding intensity (ln) |
| --- | --- |
| ACATATGAATATAATACACACTTGTATTATTAATAT [CACACA_site8546] | 6.85 |
| TTAATAGGTCGAAGTAGTACATAAAAATATATATAT [XGTACX_site5960] | 8.1 |
| AAAATATAAATTCATGTGCACATATATATTTTGTTA [GTGCAC_site9782] | 8.24 |
| AACAATAAAAATAATTGTACAAGTCTAAAAAAAATT [XGTACX_site20] | 6.86 |
| GTATTATTTTATGATGCATGTGTATTTCATATATGC [TGCATGCA_site660] | 6.98 |
| ATATATATTAATTTTGTGCACAAATGGAAATGTTTG [GTGCAC_site9971] | 8.34 |
| TTTAAAAAAAATATGTGTACTTAATATTTTCATATA [XGTACX_site7421] | 6.78 |
| AGCTATATAAATAATACATGCATTGTTCAGGTATTT [TGCATGCA_site964] | 6.83 |
| TAAAAAATAAGATATACACACATATATTTATTTATA [CACACA_site7158] | 6.72 |
| TATATACACATTTTTATACACACTTGTTTTATAAAA [CACACA_site8139] | 7.16 |
| TATTTTTAGAAAATAAAGAAGGAGAATTGAAAATAT [CACACA_negctrl_site361] | 7.06 |
| AATGTACCCACACCCACACACAAACAAATATATATA [CACACA_site2751] | 7.47 |
| AAAAAAAAAAGAAACACACACATTTGTCTATAATAT [CACACA_site7063] | 6.8 |
| AATATAATATAATGCACACATAAACAAAAAAAAAAT [CACACA_site1304] | 7.53 |
| TATAAATATATGTATGCACACATTTTTTTTGGAAAA [CACACA_site1070] | 8.1 |
| AAGAATATATAGGACACACATACAATAATAAATATA [CACACA_site4119] | 7.25 |
| ACAAAGTAAAATAATGCATGTAGGTATACATAATTA [TGCATGCA_site607] | 6.64 |
| AAAAATAAATATATATGTACACATATGTATACAATA [XGTACX_site4692] | 7.03 |
| TTTTTTGTTTGAATGGTGCATTTTGTAATTATATTT | 10.6 |
| ATATAATCTGAGTGCACACAAATAAATAAACATACA [CACACA_site422] | 10.4 |
| ACAAAATAAACCACGTGTACAAATTTATAATGTGTA [XGTACX_site1153] | 7.21 |
| CATATTCCCCCCCACACACACACACGCATACATACC [CACACA_site7148] | 10.1 |
| TTTATCTAAATATGTGTGCACTCGTTAATTTTTTTT | 10.5 |

| Sequence | gcPBM binding intensity (ln) |
| --- | --- |
| ATATATATATAGTGCACACATATAAAATATATATAA [CACACA_site2745] | 10.3 |
| ATTTAAAAGTTGGTAGTGCATTAAAAATAACAAAAA [GTGCAC_site9835] | 8.96 |
| TATATATATATGTGCACACATAAAGATATTATTTTT [CACACA_site3733] | 9.51 |
| ATATTATAGATATACACACACACATGCATGCACATA [CACACA_site6203] | 8.64 |
| ATGAGTGCACAAATATATATATATATATATATATAT [CACACA_negctrl_site404] | 11.6 |
| AAAATTAAAAATAACACACACATATATATATTTATA [CACACA_site2776] | 6.9 |
| ATATGTATATATATTTGTACGTAAAATGAAATCTAA [XGTACX_site213] | 7.45 |
| ATAATATTTAGGTGTGCACACAAACATACATATATA [CACACA_site9120] | 8.81 |
| ATACATCGTATATAAGTGCATATTAAGGTCTTAAGA [GTGCAC_site9560] | 8.11 |
| TAAAAGAAATAATATACACACATATATAAAAATAAA [CACACA_site1329] | 6.86 |
| CAATTAAACAATTAAACATGCAAAATGATATAATAA [TGCATGCA_site240] | 6.79 |
| ATAATTATTTAATATATATATATTATTTCGAATGTT [GTGCAC_negctrl_site688] | 7.03 |
| ATATTATATTATTAATGTACATATATATAATTTTAA [XGTACX_site4974] | 7.05 |
| AAAAAAAAAAAAAAAGTGCATATATAAATATTGTAT [GTGCAC_site9459] | 9.58 |
| TTTAATATTATTATTTTACACACTTTTTTCCTTTTA [CACACA_site8780] | 6.64 |
| GTGTATTTTCTGCGCACACACATGCAAAAAGAAATA [CACACA_site1148] | 8.26 |
| ATAAAAATTGATTATACACACGCGCCCAGACAACAA [CACACA_site5870] | 7.24 |
| ATTAAAAAATCCATAGTGCACTACGATAGGTTCCGA [GTGCAC_site9463] | 10.5 |
| TATTTATTGTGACACTTTTATTATTTTATGATAAAA [CACACA_negctrl_site37] | 6.97 |
| AAAATAAAAAGAAAAAGAAAAAAGGGGGGGTAGGGG [CACACA_negctrl_site1048] | 7.86 |
| TTTTAGCACTTATTATAAGATATCAAAAAGATGGGT [XGTACX_negctrl_site325] | 7.32 |
| TGTAGTCTGGAGAAACGTACATAGTATCTGGTAGCT [XGTACX_site2538] | 6.84 |
| TTTTTGAGTGCACATACACACAGACATACATTTAAA [CACACA_site5813] | 11.5 |

| Sequence | gcPBM binding intensity (ln) |
| --- | --- |
| TATAACACACAATGATGTACATTACATTATTTTTTA [XGTACX_site2076] | 7.06 |
| TATATCTTAATATTTACACACATGCGCACCCATAAA [CACACA_site5349] | 12 |
| AAATATAAACTCAGCACACAAACATATATATGTCAT [CACACA_site4004] | 6.91 |
| TAAGTATAATATTGATGTACATATAATAACTTGTAT [XGTACX_site417] | 7.03 |
| TTTTTTATAAATCAAATGAAAAATAAACTATTCAGA [CACACA_negctrl_site1568] | 6.59 |
| ATATGTATGTATTTATTATTGTGCATTGTATTTATA [CACACA_negctrl_site664] | 7.44 |
| TTTATATATTATTAATGTACAAAATTTTTATTGCAT [XGTACX_site3329] | 6.96 |
| TTTTGTAGTTTATAAATAAAAGAGAATATGGTGCTT [CACACA_negctrl_site413] | 7.7 |
| CTCAAATGTTATTGTAGTACCTAAAAAATATATTCT [XGTACX_site1970] | 6.97 |
| GGTATTTTCACATATAGTACACAAAAATAAAATAAA [XGTACX_site2139] | 7.79 |
| AAAAAAAAAAACAATACATGCATAATATTAATAAAA [TGCATGCA_site913] | 6.96 |
| GTTATAAATGCATATACACACATACGTACATACATA [CACACA_site7655] | 7.4 |
| ATTACATACGAGCACACGTAAAAGTATAATATAAAA [GTGCAC_negctrl_site446] | 6.94 |
| ATTATTAAAATGATATGTACGCACATAATATACATA [XGTACX_site3236] | 7.06 |
| TAGTTAACAAATAATGCACACAAATGGATAAAATTA [CACACA_site9240] | 7.83 |
| AAACCCTATTCAATGCAATAATTTTATAATTTTTTT [TGCATGCA_negctrl_site434] | 6.91 |
| GATGTTTCTATTTTAGTGCATTTTAAATAAATAAAT | 9.4 |
| AGGTCTGTTTTATATTGTACATAAAAAGTGCACATG [XGTACX_site4529] | 11.4 |
| TCTTAAAATATATAGGTGCAAAAAAAAAAAAAAAAA | 10.6 |
| TATACAGATAAATACACACACACATATATATATATA [CACACA_site4845] | 9.39 |
| AAAATATAAAATAATGCACACATAAACAAAAAATCA [CACACA_site8382] | 7.33 |
| TTTTTTTTTTTTGAGGTGCATATATCAGATCAATAT | 10.6 |
| TATATAACATATGGGACACACATGCAACTGTTATAT [CACACA_site3792] | 7.19 |

| Sequence | gcPBM binding intensity (ln) |
| --- | --- |
| AAATAAAGAATATAAATACACACTTAAATATATATT [CACACA_site4007] | 6.73 |
| ATATTTCATTTTTGTACACACAACGTTGGAGGGTTT [CACACA_site3043] | 7.18 |
| TGTTTTTCATAGTGCACACATAACCAAAAATAGTAT [CACACA_site3150] | 10.8 |
| TATATAAAAAATAGGTGGTCAACTTAAATATTTTAT [XGTACX_site4495] | 7.16 |
| TTTTTTTTTTTTTCAAGTACATATATATATATATAA [XGTACX_site2098] | 7.58 |
| AAAAATAAAACAATTACACACATAATTTTATTTTTA [CACACA_site928] | 6.86 |
| TGAATAAATATAAAAGGTACACATATAAATATATAT [XGTACX_site6349] | 7.11 |
| AATATTTGTTAAAGAGGTACACCATTTGGTAGGGAA [XGTACX_site2165] | 7.06 |
| TATATGTATGTTTGTGTGCACACATAAATATTATAT | 8.48 |
| ATTTAATTCGTACATACACACGCACATATATATATA [CACACA_site8415] | 8.85 |
| CAATAGTTCTTATGGGTGCAAACCACATATATATAA [GTGCAC_site9606] | 11.3 |
| AATGTGTACGCACGCACACACAAAAAAATATATATA [CACACA_site2913] | 7.24 |
| TATATATATTTTTGTGTGCACTATAATATGAAAATA | 10.8 |
| CAAAAAAAAAAAAAAACACACATTAAATTATAAAGA [CACACA_site2613] | 6.77 |
| TGCATTTTACTTGTTACACACATATAAAATTAACCA [CACACA_site7387] | 7.11 |
| TAAAATAATTTATGCATACACACATATATATATATA [CACACA_site4021] | 9.23 |
| TATATATATATGTATGCATGTTGTTTTTTATTTAAT [TGCATGCA_site343] | 9.27 |
| TTTTTGTTACCTATTGTGCACTTCATATAAATTAAA | 10.8 |
| TAAGAAATTGAGCGCACACATACATCTGTGGGATGG [CACACA_site1548] | 6.71 |
| TATTAACTCAATAGCGCACACTTTTAATATTTTATA [CACACA_site4973] | 7.33 |
| TTTTTATTACATAATTAAAAAAAATAATAAAATAAA [XGTACX_negctrl_site249] | 6.8 |
| AATATAAGAATATATACACACATAAATACATACATA [CACACA_site4128] | 7.01 |
| AAAAAAAAAATTTAGGTGCATACAAATAAATTATAT [GTGCAC_site9521] | 9.85 |
